This note sets out measurements from ChEMBL document CHEMBL3988442, “University of Dundee, Small-Polar-MMV Screening Library” (2021).

Among all 48,000 compounds or so, about 13,000 (27%) showed an effect of 50% or more. The list shows a part of the results.

This experiment deals with Wolbachia pipientis. Kind of experiment: Anti-Wolbachia Cell-Based Screen. Type of experiment: functional. On the set-up: scale not given: in the data most compounds retested in dose-response had high values. Particulars: 5 µM.
With `Cc1ccc(NC(=O)N(C)C)c(C(=O)OCC(=O)NC2CCCC2)c1`, the “Percent Effect” value is reported as -9.857%. As for `CC1c2ncc(Cn3cccn3)n2CCN1Cc1ccc(F)cc1.O=C(O)C(F)(F)F` (configuration not stated), the “Percent Effect” value came out at 95.73%. In the case of `CCOCCNC(=O)c1cc(Br)c2c(c1)OCCO2`, the “Percent Effect” value is listed as -10.75%. On to `O=C(NCc1ccco1)[C@H]1C[C@@H]2CCN(c3ccncn3)C[C@@H]2O1.O=C(O)C(F)(F)F`, for which the “Percent Effect” value was 48.28%. In the case of `NC(=O)c1cc(C2CCCN(C(=O)CCc3ccncc3)C2)n[nH]1` (configuration not stated), the “Percent Effect” value is recorded as 120%. Turning to `Cc1c[nH]c(CN2CCCCC2CCn2cccn2)c(C)c1=O` (configuration not stated), the “Percent Effect” value was 21.06%. As to `Cc1cccn2cc(CN3CCCC(c4noc(C5CC5)n4)C3)nc12` (configuration not stated), the “Percent Effect” value was -10.66%. For the molecule `CC(C)c1nn(C)c(Cl)c1CNCC(O)c1cccc(F)c1.Cl` (configuration not stated), the “Percent Effect” value is recorded as 10.68%. For `Cn1c2c(ccc1=O)CC(NC(=O)c1ccsc1)CC2` (configuration not stated), the “Percent Effect” value amounted to 116.4%. On to `CC(=O)N1CCC2(CC1)CN(C(=O)c1ccc3c(c1)OCO3)C2`, for which the “Percent Effect” value is -7.452%. As to `CC1COCCN1Cc1nc(C(C)(C)C)no1` (configuration not stated), the “Percent Effect” value is given as 110.8%. Consider `CC(C)c1noc(CCC(=O)NCC2CCOC2)n1` (configuration not stated), for which the “Percent Effect” value amounted to 7.119%. As for `COC(C)C(=O)Nc1cc(C(=O)N2CCSCC2)ccc1C` (configuration not stated), the “Percent Effect” value came out at -22.96%.

With `CC(c1ccc(Cl)cc1)N1CCN(CCS(C)(=O)=O)CC1` (configuration not stated), the “Percent Effect” value is 6.907%.

Turning to `Cc1nc(Cn2c3c(ccc2=O)CCN(CC2CC2)CC3)cs1.O=C(O)C(F)(F)F.O=C(O)C(F)(F)F`, the “Percent Effect” value came to 7.996%. For `COCCn1ccc(NC(=O)Nc2cccc(C#N)c2)n1`, the “Percent Effect” value is 15.59%. As for `CCc1noc(CS(=O)(=O)CC=C(C)C)n1`, the “Percent Effect” value was -4.555%.

For the molecule `CC(C)OCCN1CCN(C(=O)c2cccc(CC#N)c2)CC1`, the “Percent Effect” value is 4.967%.

Consider `COc1cccc(CNC(=O)C(C)N2CC(n3nc(C)cc3C)C2)c1` (configuration not stated), for which the “Percent Effect” value is given as -5.224%.

For `CC(=O)c1ccc(OCC(=O)NS(=O)(=O)c2ccc(Cl)s2)cc1`, the “Percent Effect” value worked out at 1.494%. On to `Cc1nc(C2CCCN2Cc2ncc(C(C)C)o2)no1` (configuration not stated), for which the “Percent Effect” value is reported as 8.273%.

Consider `Cc1ccccc1-n1cc(-c2ccnc(N3CCCC(CN)C3)n2)cn1` (configuration not stated), for which the “Percent Effect” value amounted to 108.9%. For `CCc1ncc(C(=O)N2CCn3c(CC)nnc3C2)s1`, the “Percent Effect” value is listed as -2.408%. `CCN(CCC(=O)NC1CC1)Cc1ccc(Cl)s1`: the “Percent Effect” value was -9.828%. With `CN(Cc1cccnc1)Cc1cn2c(n1)CN(C1CCOCC1)CC2`, the “Percent Effect” value is given as 108.1%.

Turning to `CS(=O)(=O)N1CCC2(CC1)CC(OCC1CCOCC1)CO2` (configuration not stated), the “Percent Effect” value is on record as -4.18%.

Consider `O[C@H]1CC[C@@H](Cc2cc(-c3ccc(F)cc3)on2)O[C@@H]1CNCC1CC1`, for which the “Percent Effect” value is reported as 6.759%.

For `Cc1cnc(CN2CCN(c3ccc4nncn4n3)C(C)C2)cn1` (configuration not stated), the “Percent Effect” value turned out to be 120.6%.

Turning to `O=C(c1cnccn1)N1C[C@@H]2OCC(=O)N(CC3CCCCC3)[C@@H]2C1`, the “Percent Effect” value is -4.007%. Turning to `COc1ncccc1C(=O)N(C)Cc1nc(-c2ccccn2)no1`, the “Percent Effect” value amounted to 0.08907%. `CN1CCCN(S(=O)(=O)c2cn(C)cn2)c2cc(Cl)ccc21`: the “Percent Effect” value was -2.244%.

Take `c1ccc2sc(CN3CCOC(Cn4cccn4)C3)nc2c1` (configuration not stated): the “Percent Effect” value is 18.8%. Consider `CC(C)(C)OC(=O)NCCNC(=O)c1cnc(-c2ccccc2)nc1`, for which the “Percent Effect” value turned out to be -9.911%. As for `CNC(=O)C1(c2cnccn2)CCCN1C(=O)c1ccccc1` (configuration not stated), the “Percent Effect” value is reported as 95.42%. For the molecule `Cn1nc(CNC(=O)CC#N)c2c1CN(C(N)=O)CC2`, the “Percent Effect” value is reported as 9.409%. Turning to `COC1CCN(C(=O)Nc2cc(C(F)(F)F)c[nH]c2=O)CC1`, the “Percent Effect” value stood at 107.9%. Turning to `Cc1nnc(CNC(=O)[C@@H]2C[C@H](NC(=O)C(C)(C)C)CN2C)[nH]1`, the “Percent Effect” value is recorded as -6.748%. With `CC(NCc1ccccn1)c1ccc(N2CCN(C)CC2)c(F)c1` (configuration not stated) the figure was -5.411%; with `CC(NC(=O)C1CC1)c1cc(O)nc(-c2cccnc2)n1` (configuration not stated), 92.57%.

As for `Cc1cc(=O)n(CC(=O)Nc2cccc(Cl)c2)nc1C`, the “Percent Effect” value is -4.372%. For `CNC(=O)COC1COC2(CCN(Cc3ccncc3F)CC2)C1.O=C(O)C(F)(F)F` (configuration not stated), the “Percent Effect” value is listed as 109.2%. With `Cc1cnn(CC2CN(CC(=O)NCCc3cccs3)CCO2)c1` (configuration not stated), the “Percent Effect” value was -8.737%. As to `CCNc1ccc(-c2ccnc3c2ccn3C)nn1`, the “Percent Effect” value is -1.559%. On to `Cn1c(=O)c2sccc2n(CC(=O)Nc2cccc(Cl)c2)c1=O`, for which the “Percent Effect” value was 134.9%. As to `Cn1nc(Cn2cccn2)c2c1CN(Cc1ccoc1)C2.O=C(O)C(F)(F)F`, the “Percent Effect” value is given as -5.298%. For `N#Cc1cccc(N2CCCC3(CN(C(=O)c4ccc[nH]4)CCO3)C2)c1` (configuration not stated), the “Percent Effect” value is recorded as -1.292%. For `CC(O)CN(C)S(=O)(=O)c1ccc(C#N)cc1F` (configuration not stated), the “Percent Effect” value is reported as -5.528%.

On to `Cn1cccc1C(CNC(=O)c1ccc(F)cc1F)N1CCCCCC1` (configuration not stated), for which the “Percent Effect” value is on record as 2.493%. `CCCn1nc2c(cc1=O)CN(CCCN1CCCC1=O)CC2`: the “Percent Effect” value is reported as -4.188%. With `CCc1cnc(CNc2cccc3c2CCN(S(=O)(=O)CC)C3)o1` the figure was -1.845%; with `CSc1ncccc1C(=O)NC(C)c1cccc(N2CCOC2=O)c1` (configuration not stated), 5.443%. With `Cc1nc(C)c(COc2ccc(S(=O)(=O)N(C)C)cc2)s1` the figure was 94.55%; with `Cn1cc(C(=O)Nc2cccc(Oc3ccncc3)c2)ccc1=O`, -26.42%. As for `Cc1cnc(NCC(C)(C)N2CCOCC2)nc1`, the “Percent Effect” value was -8.824%. With `CC(C)(C)c1ccc(-c2n[nH]c3c2CN(CC2CCOC2)CC3)cc1` (configuration not stated), the “Percent Effect” value is reported as 5.17%. As to `Cn1cc(C(=O)O)c(-c2ccc(F)cc2F)n1`, the “Percent Effect” value was -6.689%. Turning to `O=C(CCC1CCCO1)N1CCc2nc(-c3cnccn3)nc(O)c2C1` (configuration not stated), the “Percent Effect” value was determined as 116.1%. `CC(C(=O)N1CCOCC1)N1CCN(Cc2nccn2C)CC1` (configuration not stated): the “Percent Effect” value is 114%. Take `Cc1noc(CNc2ccccc2C(=O)N2CCCC(O)C2)n1` (configuration not stated): the “Percent Effect” value is on record as -16.45%. Consider `CN(C)S(=O)(=O)N1C[C@@H]2CC[C@H](C1)N(C/C=C/c1ccc(F)cc1)C2`, for which the “Percent Effect” value is 19.59%. `O=C(NCCN1CCc2ccccc2C1)c1scnc1Cl`: the “Percent Effect” value is 7.313%. As for `Cc1ncc(C)c(N2CCC(Cc3ccc(Cl)cc3)(C(=O)O)CC2)n1`, the “Percent Effect” value was determined as -13.5%. Consider `CCN(C)C[C@@H]1CN(S(=O)(=O)c2cccc(C#N)c2)C[C@@H]1CO`, for which the “Percent Effect” value was -4.035%.

As for `COCCOc1ccnc(-c2noc([C@@H]3CCCN3CC(C)(C)C)n2)c1`, the “Percent Effect” value is 20.74%. In the case of `CC(CNC(=O)c1cccc(-n2cccn2)c1)Cn1ccnc1` (configuration not stated) it was -7.057%; in that of `Cn1ccc2c(cnc3nc(-c4ccncc4)nn32)c1=O`, 109.5%. For the molecule `O=c1[nH]nc(CNc2cncc(Br)c2)[nH]1`, the “Percent Effect” value is given as -1.101%. With `CC(NCc1cnc(C2CCC2)s1)c1ccc(-n2cccn2)cc1` (configuration not stated), the “Percent Effect” value is given as -14.42%. On to `O=C(O)C(F)(F)F.O=C(O)[C@]12CCCN(Cc3ccoc3)C[C@H]1CN(c1ncccn1)C2`, for which the “Percent Effect” value is 0.4182%.

With `CSCC(=O)N(C)Cc1noc(-c2ccccc2)n1`, the “Percent Effect” value was found to be 108.1%. Regarding `CC1Cc2ccccc2N1Cc1occc1C(=O)OCC(N)=O` (configuration not stated), the “Percent Effect” value was -8.495%. Turning to `O=C(c1ccc2[nH]nnc2c1)N1CCC(Nc2cccnn2)CC1`, the “Percent Effect” value was 101.2%.

Take `CCNC(=O)[C@@H]1CCCN1[C@@H](C(=O)NC)c1ccccc1.Cl`: the “Percent Effect” value amounted to 1.454%. Consider `Cc1ncc(CNCC(C)O)c2cc(C(=O)c3ccc(Br)cc3)oc12.Cl` (configuration not stated), for which the “Percent Effect” value turned out to be 102.9%. `Cc1ccc(C(=O)NCCCN(C)S(C)(=O)=O)c(=O)[nH]1`: the “Percent Effect” value amounted to -1.59%. `Cc1cc(C2CCCN2Cc2ccn(C)c(=O)c2)no1` (configuration not stated): the “Percent Effect” value was -4.327%. With `CC(C)(CO)CCCNC(=O)NC1(c2ccccc2F)CC1`, the “Percent Effect” value came to 114.3%. For the molecule `Cc1ccc(-c2cn[nH]c2C2CCCN(c3nccc(N)n3)C2)cc1` (configuration not stated), the “Percent Effect” value is listed as 6.644%. In the case of `O=S(=O)(NC1CCN(CC(F)(F)F)C1)c1cc(F)cc(F)c1` (configuration not stated) it was -11.02%; in that of `O=C1CCOCCN1Cc1ccc(C(F)(F)F)c(F)c1`, -2.892%. Turning to `OC(CNC1CCOCC1)c1cccc(OCc2ccccc2)c1` (configuration not stated), the “Percent Effect” value is 100.2%. As to `c1cnc(CC2COCCN(C3CCCCC3)C2)cn1` (configuration not stated), the “Percent Effect” value was 106.9%. `CN(Cc1ncc[nH]1)CC(c1cccs1)N1CCOCC1` (configuration not stated): the “Percent Effect” value is on record as -1.486%. Regarding `CCN(CC)S(=O)(=O)c1ccc(NC(=O)C(C)(C)C)cc1`, the “Percent Effect” value is recorded as -6.648%. As for `C/C=C(\C)CN(CCN1CCOCC1)Cc1ccco1`, the “Percent Effect” value is given as 118.7%.

Take `Cc1nc(C)c(C)c(NCc2cnn3cccnc23)n1`: the “Percent Effect” value is reported as -1.599%. In the case of `Cc1cccc(CNC2CC3(CCN(CCO)CC3)c3ccccc32)n1.O=C(O)C(F)(F)F.O=C(O)C(F)(F)F` (configuration not stated) it was 121.3%; in that of `Cc1ccc(C2CSCCN2C(=O)C2=CCCC2)o1` (configuration not stated), -12.79%. `COCC1CN(Cc2c(C)noc2C)Cc2ccnn2C1.O=C(O)C(F)(F)F.O=C(O)C(F)(F)F` (configuration not stated): the “Percent Effect” value was -2.816%. In the case of `CSCc1ccc(C(=O)N2CCN(CC(C)O)CC2)cc1` (configuration not stated) it was 99.74%; in that of `O=C(C1SCCc2sccc21)N1CCN(C2CC2)C(=O)C1` (configuration not stated), -5.096%. Regarding `O=C(CN1CCCC(c2ncc[nH]2)C1)NCCCN1CCCCCC1=O` (configuration not stated), the “Percent Effect” value is 11.49%. As to `O=C(CC1CCN(c2ncnc3ccccc23)CC1)N1CCCC1`, the “Percent Effect” value was -18.62%. For the molecule `CC(C)c1nccc(CN(C)Cc2cnn(-c3ccccc3)c2)n1`, the “Percent Effect” value amounted to 112.3%. In the case of `CCc1cc(O)nc(C2CCCN2C(=O)COC)n1` (configuration not stated), the “Percent Effect” value turned out to be 126%. In the case of `O=C(c1cc(Cl)cc(Cl)c1)N1CCN(c2nccs2)CC1` it was -10.96%; in that of `CCc1noc(C)c1C(=O)N1CCCC1Cn1nc(C)cc1C` (configuration not stated), -1.879%. Take `CC1CN=C(N2CCN(C(=O)Nc3nc(-c4ccccc4)ns3)CC2)S1` (configuration not stated): the “Percent Effect” value worked out at -2.569%.

Take `O=C(O)C(F)(F)F.O=C([C@H]1COC[C@H]2CN(C3CCOCC3)C[C@H]21)N1CCCO1`: the “Percent Effect” value is listed as 2.638%. For the molecule `Cc1nccn1-c1ccc(N2CCC(N[C@H](C)C(C)C)CC2)cc1`, the “Percent Effect” value is given as 17.33%. As to `CCCn1cc(C(=O)N2CCCC2(C)c2nc(C)cc(C)n2)cn1` (configuration not stated), the “Percent Effect” value came out at 137.7%. `CC(c1ccc(Cl)cc1)N1CCN(CCNS(C)(=O)=O)CC1` (configuration not stated): the “Percent Effect” value was -1.965%.
